Source: PubChem BioAssay (ICCB-Longwood Screening Facility, Harvard Medical School)
Most compounds without a hit are left out; they make up all but 0.68% or so of the library.
Mtb hypoxia rep – PubChem AID 1159583; M. tuberculosis hypoxia-regulated fluorescent reporter, fluorescence; 300,000 compounds, 0.1% hits; fluorescence inhibition, % (no concentration beside the values); in the data active means fluorescence inhibition mostly above about 23%, no sharp cut-off; inactive means mostly below about 17%
Sa RN4220 lethal – growth inhibition of S. aureus RN4220, primary screen, OD600. 16 h. inhibition, % (test concentration not listed). 330,000 compounds, 0.33% hits; in the data active means inhibition above about 85%;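 further: plate controls were untreated cells for no effect and reference antibiotic for full effect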
Sa ugtP lethal – growth inhibition of ugtP-null S. aureus, primary screen, RN4220 ugtP deletion, OD600; 16 h; growth inhibition, % (concentration not given with the values); 330,000 compounds, 0.54% hits; AID 1259309, 2017; in the data active means growth inhibition above about 68%;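 further: plate controls were untreated wells for no effect and antibiotic for full effect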
* hit, by the source's call.

What do the screens show for `CC(=O)C(=NNc1ccc(Cl)cc1Cl)Sc1cccc2cccnc12`?
Mtb hypoxia rep: 8.0; Sa RN4220 lethal: 5.7; Sa ugtP lethal: 85.0*

What do the screens show for `CN(C)c1ccc(C=NNc2ccc(-n3ccnc3)nn2)cc1`?
Sa RN4220 lethal: -1.1; Sa ugtP lethal: -7.4

How did Oc1cccc2ccc(/C=C/c3ccccc3Cl)nc12 do in these assays?
Mtb hypoxia rep: 11.3; Sa RN4220 lethal: 83.0; Sa ugtP lethal: 90.7*

What do the screens show for `CC(NC(=O)c1nc[nH]c1C(=O)NCCCCCNC(=O)OC(C)(C)C)C(=O)OC(C)(C)C` (stereo not given)?
Mtb hypoxia rep: 6.9; Sa RN4220 lethal: 3.0; Sa ugtP lethal: -0.3

How did c1ccc(Nc2nc(N3CCCCC3)nc(N3CCCCC3)n2)cc1 do in these assays?
Mtb hypoxia rep: 7.3; Sa RN4220 lethal: 1.4; Sa ugtP lethal: 47.6

Results for CC(C)CC(=O)NC(=S)Nc1ccc(S(=O)(=O)N2CCN(C)CC2)cc1 ?
Mtb hypoxia rep: 2.2; Sa RN4220 lethal: 2.9; Sa ugtP lethal: 85.9*

What do the screens show for `CCn1cc(C(=O)NCc2ccccc2)c(=O)c2cc(F)c(N3CCN(C(=O)c4ccco4)CC3)cc21`?
Sa RN4220 lethal: 27.1; Sa ugtP lethal: 39.9

Results for Cc1cccn2c(=O)c(C=NO)c(Nc3ccccc3F)nc12 ?
Mtb hypoxia rep: 7.8; Sa RN4220 lethal: 5.4; Sa ugtP lethal: 0.5

What do the screens show for `CCCC(=O)NC(=S)Nc1ccc(S(=O)(=O)Nc2ccc(OCC)cc2)cc1`?
Mtb hypoxia rep: 3.1; Sa RN4220 lethal: 7.1; Sa ugtP lethal: 87.6*

Results for CCCc1ccc(Oc2cc(N3CCOCC3)nc(-c3ccccc3)n2)cc1 ?
Mtb hypoxia rep: 4.6; Sa RN4220 lethal: -12.0; Sa ugtP lethal: 89.1*

What do the screens show for `Cc1ccccc1NS(=O)(=O)c1ccc2c(c1)NC(=O)CCS2`?
Mtb hypoxia rep: 20.1; Sa RN4220 lethal: 88.7*; Sa ugtP lethal: 77.4

What do the screens show for `CC=C1COC(C(=O)NCc2ccncc2)(C(F)(F)F)C=C1C=C1CCCCC1` (stereo not given)?
Mtb hypoxia rep: 8.3; Sa RN4220 lethal: 3.0; Sa ugtP lethal: -8.1

What do the screens show for `Cc1sc(NC(=O)c2ccco2)c(C(c2ccccc2)N2CCC(C)CC2)c1C` (stereo not given)?
Mtb hypoxia rep: -13.7; Sa RN4220 lethal: 84.6; Sa ugtP lethal: active

What do the screens show for `CCn1nc(C)cc1-c1nnc(Sc2ncc([N+](=O)[O-])s2)n1C`?
Mtb hypoxia rep: 16.0; Sa RN4220 lethal: 48.3; Sa ugtP lethal: 90.6*

What do the screens show for `CCCCCCCCCn1c2c(c(=N)c3c1CCC3)CCC2`?
Mtb hypoxia rep: 23.9; Sa RN4220 lethal: 100.4*; Sa ugtP lethal: 100.6*

What do the screens show for `O=C(Nc1ccccc1Cl)c1cccs1`?
Sa RN4220 lethal: 4.6; Sa ugtP lethal: -3.9

What do the screens show for `C#CCOCCOCCOCCNc1nc(N2CCN(C(=O)CCCCCCCCCCNC(=O)Cn3cc(CCCCCN)nn3)CC2)nc(N2CCN(C(=O)CCCCCCCCCCNC(=O)C(CO)n3cc(CCCCCN)nn3)CC2)n1` (stereo not given)?
Mtb hypoxia rep: 9.8; Sa RN4220 lethal: 0.0; Sa ugtP lethal: 5.5

How did O=C(c1ccccc1)c1nn(-c2ccccc2)c(=O)cc1C(F)(F)F do in these assays?
Sa RN4220 lethal: -3.7; Sa ugtP lethal: 51.2

Results for CCN1/C(=C/c2ccc3cc(C)ccc3[n+]2CC)Sc2ccc3sccc3c21 ?
Sa RN4220 lethal: 100.1*; Sa ugtP lethal: 100.5*

Results for O=C(NN=C/C=C\c1ccccc1[N+](=O)[O-])c1ccccn1 ?
Mtb hypoxia rep: -6.8; Sa RN4220 lethal: -0.4; Sa ugtP lethal: 4.1

How did CC(OC(=O)Cn1ccccc1=O)C(=O)Nc1cc(Cl)cc(Cl)c1 (stereo not given) do in these assays?
Mtb hypoxia rep: 4.3; Sa RN4220 lethal: 4.1; Sa ugtP lethal: -1.2

What do the screens show for `Cc1ccc(Nc2c(-c3ccccn3)nc3ccc(C)cn23)cc1`?
Sa RN4220 lethal: 100.1*; Sa ugtP lethal: 95.0*

Results for Cc1sc(NC(=O)c2ccco2)c(C(c2ccc(F)cc2)N2CCN(C)CC2)c1C (stereo not given) ?
Mtb hypoxia rep: 7.3; Sa RN4220 lethal: 2.6; Sa ugtP lethal: -1.7

Results for CCN1C(=O)C2C(c3ccc(-c4cc(C(C)=O)cs4)cc3)N[C@@](Cc3ccccc3)(C(=O)OC)C2C1=O (stereo not given in full) ?
Mtb hypoxia rep: 2.2; Sa RN4220 lethal: 11.2; Sa ugtP lethal: 13.8

Results for Cc1cccc(CN2C(=O)C3Cc4c([nH]c5ccccc45)C(C)(C)N3C2=O)c1 (stereo not given) ?
Mtb hypoxia rep: 8.0; Sa RN4220 lethal: -13.1; Sa ugtP lethal: -1.8

What do the screens show for `CC(=O)C(=NNc1ccccc1)Sc1cccc2cccnc12`?
Mtb hypoxia rep: 14.0; Sa RN4220 lethal: 7.3; Sa ugtP lethal: 8.2

Results for CCOC1OC(C(=O)N2CCOCC2)=CC(C)C1CCCO (stereo not given) ?
Mtb hypoxia rep: 8.9; Sa RN4220 lethal: 6.1; Sa ugtP lethal: 1.7

Results for CCc1nnc(NS(=O)(=O)c2ccc(NC(=S)NC(=O)c3ccc(F)cc3)cc2)s1 ?
Mtb hypoxia rep: 7.7; Sa RN4220 lethal: 12.3; Sa ugtP lethal: 87.3*

What do the screens show for `CCOc1ccc(/C=C2\SC(=S)N(NS(=O)(=O)c3ccccc3)C2=O)cc1OC`?
Mtb hypoxia rep: 5.7; Sa RN4220 lethal: 61.2; Sa ugtP lethal: 31.6

Results for O=C(O)c1ccccc1N=Nc1c(O)[nH]c(=O)[nH]c1=O ?
Mtb hypoxia rep: 6.8; Sa RN4220 lethal: 5.2; Sa ugtP lethal: 1.8

How did CN(CCO)c1cc(Sc2nc3ccccc3s2)c2nonc2c1[N+](=O)[O-] do in these assays?
Mtb hypoxia rep: 19.4; Sa RN4220 lethal: 57.1; Sa ugtP lethal: 87.8*

Results for O=C(O)COc1ccc(C=NNC(=O)c2cn(-c3ccccc3)nc2-c2ccccc2)cc1 ?
Mtb hypoxia rep: 6.2; Sa RN4220 lethal: 4.1; Sa ugtP lethal: 0.5

Results for O=C(NN=Cc1ccc([N+](=O)[O-])o1)c1cc(-c2ccncc2)nc2ccccc12 ?
Mtb hypoxia rep: -3.6; Sa RN4220 lethal: 2.9; Sa ugtP lethal: -2.9

How did COc1ccc(/C=C2\SC(=S)N(NS(=O)(=O)c3ccccc3)C2=O)c(OC)c1 do in these assays?
Mtb hypoxia rep: 4.6; Sa RN4220 lethal: 69.2; Sa ugtP lethal: 91.5*

How did CCOC(=O)C1C2COc3ccc(Cl)cc3C2N2C(=O)C(CO)NC(=O)[C@@]12C (stereo not given in full) do in these assays?
Mtb hypoxia rep: 11.9; Sa RN4220 lethal: 5.3; Sa ugtP lethal: 0.9

What do the screens show for `COc1ccc2oc(C(=O)OCC(=O)N3C(C)CCCC3C)c(C)c2c1` (stereo not given)?
Mtb hypoxia rep: 4.9; Sa RN4220 lethal: 0.7; Sa ugtP lethal: 1.0

How did CCOc1ccc(NC(=S)NNC(=O)CC(C)O)cc1 (stereo not given) do in these assays?
Mtb hypoxia rep: -9.2; Sa RN4220 lethal: 3.5; Sa ugtP lethal: 0.6

Results for CCN1/C(=C/c2ccc3cc(C)cc(C)c3[n+]2CC)Sc2cc(C)ccc21 ?
Sa RN4220 lethal: 99.6*; Sa ugtP lethal: 99.6*

How did CCCC1CC(C(=O)NC(C(C)Cl)C2OC(SC)C(O)C(O)C2O)N(C)C1 (stereo not given) do in these assays?
Mtb hypoxia rep: 44.1*; Sa RN4220 lethal: 100.2*; Sa ugtP lethal: 100.0*

What do the screens show for `Cc1ccc(S(=O)(=O)N2C(c3ccc4c(c3)OCO4)CC=C(C(=O)O)C2c2ccc(Cl)cc2)cc1` (stereo not given)?
Mtb hypoxia rep: 2.7; Sa RN4220 lethal: 21.3; Sa ugtP lethal: 23.0

Results for O=C1NC(=O)/C(=C/c2ccccc2OCc2ccccc2)S1 ?
Mtb hypoxia rep: 11.4; Sa RN4220 lethal: 63.2; Sa ugtP lethal: 61.5

Results for O=C1C=C(c2ccc(Oc3ccccc3)cc2)CC(c2ccc3c(c2)OCO3)C1 (stereo not given) ?
Mtb hypoxia rep: 4.9; Sa RN4220 lethal: -1.1; Sa ugtP lethal: 21.8
